Results filed as inconclusive are left out. Activity calls are given as the source filed them. The call rests on the fitted dose curve; in most records, active means well fitted activation curve with a large enough effect; inconclusive means small, poorly fitted or top-dose-only effect; inactive means flat fitted curve, though single readings scatter.
Potency means the concentration at half of the fitted maximal effect.

A short description of this assay: qHTS Assay for NPC1 Promoter Activators: Initial hit validation from the primary screen.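 On activity, positive = activation: reporter driven by the mutant form of the NPC1 promoter; % of control where 0% means no effect.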 Conditions: Huh7 NPC1 promoter-luciferase reporter, luminescence, 24 h; series mostly up to 46.1 µM; activity, positive = activation: at the top concentration. Summed up:
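Huh7 cells stably carrying NPC1 promoter-luciferase, 1500 cells per well in OP-MEM I with 10% FBS; compounds added after 2 hours and incubated 24 hours at 37C. Luminescence read 10 minutes after Amplite luciferase reagent.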
For orientation: Quantitative high-throughput screening tests each substance at several concentrations.
For the compound `N#C/C(=C\c1ccc[nH]1)C(=O)Nc1ccccc1Cl`, the Potency was 3970 nM (active).
Still for that read-out and setting: the same measure for `Cc1ccc(N(O)C(=O)NCCCCNC(=O)N(O)c2ccc(C)cc2)cc1`: 25000 nM (active).
With `O=C(/C=C/c1ccco1)NCC1OCCc2ccccc21` (stereo not drawn), the “activity, positive = activation” value is 2.53% (inactive).
Same read-out and setting: the same measure for `NNC(=O)c1cccc(S(=O)(=O)Nc2cc(Cl)ccc2Cl)c1`: 2.99% (inactive).
Turning to `Cc1nnc2n(c1=O)N=C(c1ccc(Cl)cc1)CS2`, the Potency is 1120 nM (active).
Consider `CC(=O)Nc1ccc(NC(=O)COc2ncnc3ccccc23)cc1`, for which the “activity, positive = activation” value was 7.96% (inactive).
The same measure, in the same setting: next, `COc1ccc(NC(=O)CCCN2C(=O)C(c3ccccc3)Oc3cccnc32)cc1OC` (stereo not drawn): -7.4% (inactive); `CCCC(C)NC(=O)c1ccc(OCc2ccc(Cl)cc2)c(OC)c1` (stereo not drawn): 5.79% (inactive).
Turning to `N#CC/C(N)=N/NC(=O)CCCNc1ncc(C(F)(F)F)cc1Cl`, the Potency is 15800 nM (active).
For `COCCNC(=O)C1CCC(CNS(=O)(=O)c2ccc(F)cc2)CC1` (stereo not drawn), the “activity, positive = activation” value is 1.82% (inactive).
As for `Cc1ccc2c(c1)sc1nc(=O)n(-c3ccccc3)c(=O)n12`, the Potency is 705 nM (active).
As for `O=C(CSc1nnc(-c2ccccn2)o1)Nc1ccccc1F`, the Potency is 1120 nM (active).
On the same count and under the same terms, next, `N#C/C(=N\Nc1ccc(Cl)cc1)C(=N)N1CCCCC1`: 281 nM (active).
For `NC(=O)C1(NC(=O)[C@@H]2CC3(CC(c4cccc(NC(=O)[C@@H]5CCC(=O)N5)c4)=NO3)CN2C(=O)c2ccccc2)CC1` (stereo partly drawn), the “activity, positive = activation” value was 3.18% (inactive).
Same read-out and setting: the same measure for `Cc1ccc(C(=O)Nc2nnc(S(=O)(=O)N3CCOCC3)s2)cc1`: 13% (inactive).
Consider `O=C(Nc1ccc(-c2nc3cccnc3s2)cc1)c1ccc(Cl)nc1`, for which the Potency is 1250 nM (active).
On to `COc1ccccc1C(=O)Nc1nnc(SCC(=O)NC2CCCC2)s1`, for which the Potency is 705 nM (active).
Take `COc1ccc(S(=O)(=O)NC(C(=O)NCCc2ccccn2)C(C)C)cc1` (stereo not drawn): the “activity, positive = activation” value was -3.43% (inactive).
Still for that read-out and setting: the same measure for `COc1ccc(-c2csc(N(CCCN(C)C)C(=O)c3ccccc3C)n2)cc1`: -14.9% (inactive); for `COc1ccccc1CNC(=O)COc1ccc(C)cc1`: -3.78% (inactive).
In the case of `O=C(CCN1C(=O)c2ccccc2C1=O)Nc1ccc(-c2nc3ccccc3s2)cc1`, the Potency was 250 nM (active).
Still for that read-out and setting: next, `COc1ccc(-c2nnc(SCC(=O)/C(C#N)=C(\C)N)o2)cc1`: 223 nM (active).
For `Cc1nc(-c2ccc(S(=O)(=O)Oc3ccc(Cl)cc3Cl)s2)cs1`, the “activity, positive = activation” value was -17.2% (inactive).
On the same count and under the same terms, next, `COc1ccccc1OCCCC(=O)NCc1ccco1`: -0.92% (inactive); `O=C(O)C1=CC[C@@H](c2ccc(Cl)cc2)N(S(=O)(=O)c2ccc(Cl)cc2)[C@H]1c1ccccc1`: -1.2% (inactive).
Still for that read-out and setting: next, `O=C(NCCSCc1c(F)cccc1Cl)c1ccc(CN2CCOCC2)cc1`: -6.4% (inactive).
Regarding `Cc1cc(C)c2c(N)c(C(=O)Nc3ccc([N+](=O)[O-])cc3)sc2n1`, the Potency was 396 nM (active).
In the case of `CCOC(=O)c1cc2sccc2n1CC(=O)N1CCCc2ccccc21`, the “activity, positive = activation” value was -13.7% (inactive).
On the same count and under the same terms, the same measure for `CCCCCCC(=O)Nc1ccc(C(=O)N/N=C/c2cccnc2)cc1`: 5.33% (inactive).
Turning to `CCCCCCOc1ccc(OC(=O)c2cccnc2)cc1`, the Potency is 19900 nM (active).
As to `C=CCOC(=O)N1CCN(c2cccc(C(F)(F)F)c2)CC1`, the “activity, positive = activation” value is -3.82% (inactive).
Consider `O=C(COc1ccccc1F)Nc1ccc(-c2nc3ccccc3s2)cc1`, for which the Potency is 250 nM (active).
`CCCN(CCC)CCCNC(=O)c1cc2cc3ccc(Cl)cc3nc2o1`: the “activity, positive = activation” value was 6.51% (inactive).
